Shown are actives, neighbours in structure and some others; about 2.4% of the full set was active somewhere.
D2 PAM-1: positive allosteric modulators of human D2 dopamine receptor. DiscoveRx D2 beta-arrestin cells, luminescence, 90 min; 100% = 57 uM dopamine signal. potentiation, % (concentration not given with the values). 0.23% of 360,000 active. AID 624464; in the data active = potentiation above about 50%; inconclusive = mostly about 30% to 49%
Target sequence (P14416 whole entry, looked up): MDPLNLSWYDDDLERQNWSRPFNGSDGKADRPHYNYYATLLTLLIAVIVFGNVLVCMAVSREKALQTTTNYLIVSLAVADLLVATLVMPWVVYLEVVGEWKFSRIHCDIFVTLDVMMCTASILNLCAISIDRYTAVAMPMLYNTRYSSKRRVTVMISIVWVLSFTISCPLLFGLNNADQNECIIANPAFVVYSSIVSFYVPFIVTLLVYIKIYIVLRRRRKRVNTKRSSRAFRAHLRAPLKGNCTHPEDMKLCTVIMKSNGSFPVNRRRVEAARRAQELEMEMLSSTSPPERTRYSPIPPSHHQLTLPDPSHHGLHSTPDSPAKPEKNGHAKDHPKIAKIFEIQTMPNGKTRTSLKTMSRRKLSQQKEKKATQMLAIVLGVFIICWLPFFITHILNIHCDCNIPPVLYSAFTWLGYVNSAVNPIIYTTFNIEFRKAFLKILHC
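PathHunter D2 cells, attached overnight at 37 deg C, received compound in DMSO plus dopamine at EC20 (50 nM final) for 90 min at 37 deg C. Beta-arrestin recruitment was read as luminescence after 1 h with detection reagent at ambient temperature.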
D2 ag-1: agonists of human D2 dopamine receptor; P14416; HEK293 T-REx D2 cells, calcium flux agonist mode; activation, % at 2 µM; 0.53% of 340,000 active;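 active = activation over 3 SD above normal in the single-dose calcium agonist read, cut at about 30% in these data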; also: 0% is about no effect
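Agonism is scored from calcium flux in a force-coupled, inducible HEK293 cell line expressing D2, read kinetically for 180 s after compound addition against dopamine controls.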
D2 antag: antagonizes the human D2 dopamine receptor; P14416; HEK293 TREx D2 cells, calcium flux, dopamine EC80; inhibition, % at 10 µM; 2% of 340,000 active; AID 485344; in the data active = inhibition above about 30%; inactive = below that, where a call was filed; also: 0% is about no effect
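HEK293 T-REx D2 cells, tet-induced, calcium dye no-wash. Cpd pintool add, 180 s kinetic, then EC80 DA, 180 s kinetic. Ca flux read.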
D2 ag-2: activates the human D2 dopamine receptor | activation, % (concentration not given with the values) | P14416 | DiscoveRx PathHunter D2 beta-arrestin, luminescence, 90 min; 100% = 57 uM dopamine signal | 0.084% of 360,000 active; in the data active = activation above about 40%; inconclusive = between about 15% and that limit
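Agonist mode: compounds alone added to overnight-plated D2 PathHunter cells for 90 min at 37 C, with 57 uM final dopamine (EC100) defining full response. Beta-arrestin recruitment detected by chemiluminescent reagent, read after 1 h at ambient temperature.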
D2 PAM-2: positively modulates the human D2 dopamine receptor allosterically; P14416; HEK293 T-REx D2, calcium flux, EC20 dopamine potentiation; potentiation, % at 10 µM; 0.34% of 340,000 active; AID 485347;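 active = potentiation over 3 SD above the plate norm, cut at about 30% in these data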; also: 0% is about no effect
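Cells plated with tetracycline inducer and held overnight at 30 C; calcium dye loaded 30–90 min at room temperature; baseline taken, compound added and read 180 s; EC20 dopamine then added and read 180 s.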
Numbers without * were called inactive; ? = inconclusive; nt = no result shown.

SMILES | D2 PAM-1 | D2 ag-1 | D2 antag | D2 ag-2 | D2 PAM-2
O=c1c(/C=C(\O)c2ccc(F)cc2)nc2ccccc2n1-c1ccccc1 | -16.3 | 44.0* | 4.2 | -7.2 | -9.9
COc1cc(C2CC(=O)Oc3c(C(CCN4CCN(c5ccccc5)CC4)c4ccc(N(C)C)cc4)c(OC)cc(OC)c32)cc(OC)c1OC (stereo not given) | -14.5 | 0.2 | -3.5 | 14.7 | -9.2
CC1Cc2ccccc2N1C(=O)c1ccc(F)c(S(=O)(=O)N2CCOCC2)c1 (stereo not given) | -6.5 | nt | nt | -0.2 | nt
Cc1ccc(-c2cn3c(n2)sc2cc(C(=O)NCCC4=CCCCC4)ccc23)c(C)c1 | nt | 0.9 | nt | nt | 5.6
Nc1cc(N)nc(SCCc2ccccc2)n1 | 1.0 | 1.3 | 47.1* | 1.9 | -1.3
Cc1ccc(S(=O)(=O)NC(=O)NCCCCNC(=O)NS(=O)(=O)c2ccc(C)cc2)cc1 | -2.1 | -0.5 | -2.8 | -0.3 | 11.0
N/C(=N\OC(=O)c1ccccc1)c1ccncc1 | 7.2 | 3.0 | -12.4 | 3.2 | -24.7
CC(=O)Nc1cc(-c2ccc(N)nc2)cn2c(-c3cccc(C(F)(F)F)c3)cnc12 | -18.4 | nt | nt | -5.5 | nt
O=C(COC(=O)CSc1nnc(-c2ccc(Cl)cc2)o1)Nc1cc(Cl)ccc1Cl | -14.7 | 0.0 | 4.6 | -3.0 | -5.1
O=C(CC12CC3CC(CC(Br)(C3)C1)C2)NC1CCCC1 | -3.0 | 1.5 | 33.7* | -0.5 | 6.6
Cc1cc(C)cc(NC(=O)C2CCCN(c3ncccn3)C2)c1 (stereo not given) | 1.4 | -0.9 | 50.1* | 3.5 | -7.6
Cc1ccc(Cl)cc1N1CCN(CC(O)COCc2ccco2)CC1 (stereo not given) | -35.1 | -2.0 | 97.4* | -0.4 | -24.1
CN(C)C=NC(=O)c1cc(C(=O)c2ccccc2Cl)c[nH]1 | 2.9 | 0.4 | 46.3* | -0.6 | -3.6
C=CCSc1nc(C)c(CC=C)c(=O)[nH]1 | -4.5 | 0.7 | -10.6 | -1.6 | 34.9*
CN(Cc1ccccc1)C(=O)c1[nH]cnc1C(=O)Nc1ccc(Br)cc1F | nt | nt | nt | 1.6 | nt
COc1cc(Cl)c(C)cc1NC(=O)COc1ccc(C)nc1[N+](=O)[O-] | -12.0 | -0.3 | -7.3 | 0.3 | 2.2
COc1ccc(N(C(=O)CNC(=O)c2cccs2)C(C(=O)NCC2CCCO2)c2ccccc2)cc1 (stereo not given) | -1.8 | -0.1 | 80.4* | 4.1 | -16.3
COCCn1nnnc1SCC(=O)c1ccc(F)cc1 | -18.6 | 1.0 | 38.8* | -7.6 | 4.6
CC(=O)c1ccc(N2CCN(C(=O)c3cccc(Oc4ccccc4)c3)CC2)cc1 | -1.6 | 1.2 | 35.3* | 7.3 | -5.2
Cc1cccc2cc(CN(Cc3ccc(F)cc3)Cc3nnnn3C3CCCC3)c(=O)[nH]c12 | -15.9 | -1.4 | -2.1 | -0.3 | -1.7
CC1(C(=O)Nc2cnc3ccccc3c2)CCN1C(=O)C/C=C/c1ccccc1 (stereo not given) | -8.8 | nt | nt | 3.9 | nt
CCOP(=O)(OCC)/C(=N/OC(=O)c1cccc([N+](=O)[O-])c1)C(N)=O | -2.0 | -0.6 | 3.1 | -2.9 | -5.9
COc1ccc(CCNC(=O)COc2ccc(S(=O)(=O)NC3CCCCC3)cc2Cl)cc1 | -2.4 | 1.0 | -6.1 | 3.3 | 33.7*
CCC(C(=O)O)N1C(=O)c2ccccc2C1=O (stereo not given) | 1.4 | 0.5 | 37.0* | 0.1 | 4.9
CCN(CC)C(=O)c1cc(S(=O)(=O)N2CCCCC2)c[nH]1 | -4.6 | 0.6 | 32.7* | 1.6 | -11.9
SMILES | D2 PAM-1 | D2 ag-1 | D2 antag | D2 ag-2 | D2 PAM-2
CC(=O)c1c(OCC(=O)O)ccc2c(C)cc(=O)oc12 | -10.7 | 0.5 | 46.8* | -2.3 | -12.0
COc1ccc2c(c1)CCc1c-2n[nH]c1C(=O)O | 1.8 | 0.5 | 31.4* | 1.3 | -3.3
CC1(C(=O)NS(=O)(=O)c2ccc3c(c2)CCO3)CCN1C(=O)C1(c2ccc(Cl)cc2)CC1 (stereo not given) | -7.0 | nt | nt | -2.6 | nt
N=c1oc2c3c4c(cc2cc1C(=O)Nc1ccccc1)CCCN4CCC3 | 22.6 | 95.1* | 70.8* | 3.7 | -15.5
Cn1cccc1/C=N/N1CCN(c2ccccn2)CC1 | -2.9 | 30.5* | 25.4 | 4.3 | -8.2
CCc1cc2ccc(C)cc2nc1SCC(=O)Nc1cc(C)on1 | -0.2 | 0.2 | -7.0 | -0.9 | 2.6
COc1ccc(N=C2S/C(=C\c3ccco3)C(=O)N2CC(C)C)cc1 | -24.1 | 0.5 | 35.6* | -3.0 | 10.0
COCCSc1ccccc1C(=O)Nc1ccc(Cl)cc1 | -17.5 | 0.2 | 57.7* | 0.7 | -5.5
COC(=O)c1ccsc1NC(=O)CS(=O)(=O)c1ccccc1 | -12.0 | -0.3 | 30.6* | -0.8 | -12.5
CSc1oc(-c2ccco2)nc1S(=O)(=O)c1ccccc1 | -4.1 | 0.4 | 3.6 | -3.7 | -6.5
COc1cccc(N2CCN(c3ncnc4c3[nH]c3ccccc34)CC2C)c1 (stereo not given) | nt | 0.7 | -8.1 | nt | 7.8
O=C(CCN1C(=O)CC1c1ccco1)N1CCOCC1 (stereo not given) | -3.5 | nt | nt | -2.9 | nt
O=C(CCN1CCN(c2ccccc2)CC1)Nc1ccc(Cl)cc1 | -13.1 | 0.4 | -11.6 | 2.9 | -1.2
CCCCc1ccc(NC(=S)NCCc2ccc(F)cc2)cc1 | -10.8 | 0.2 | 30.5* | 0.2 | -25.0
COc1ccccc1N(CC(O)Cn1ccnc1C)S(=O)(=O)c1ccccc1 (stereo not given) | -3.0 | -0.3 | 34.3* | -4.0 | -4.1
O=C(NCc1ccccc1)c1ccc(NC(=O)c2ccccc2F)cc1 | -11.0 | 0.4 | 4.2 | -0.5 | 0.8
COc1ccc(CCNC(=O)C(NS(=O)(=O)c2ccc3c(c2)CCN3C(C)=O)C(C)C)cc1OC (stereo not given) | nt | -0.3 | 4.7 | nt | 31.7*
O=C1c2ccccc2N[C@@H]2C=CC[C@@H]2N1O | nt | nt | nt | -0.1 | nt
CS(=O)(=O)N1CCN(c2ccccc2NC(=O)c2ccc(Cl)cc2)CC1 | 17.8 | -0.2 | -10.4 | 2.7 | -4.5
Cc1nc(Cl)sc1C(=O)Nc1ccccc1 | 4.8 | 0.0 | -1.3 | -9.2 | -2.2
CCOC(=O)c1[nH]c(C)c(C(=O)NC(CC)Cc2ccccc2)c1C (stereo not given) | nt | 3.6 | nt | nt | 4.0
COc1ccc(N2CCN(CC(O)COc3c(OC)cccc3OC)CC2)cc1 (stereo not given) | -23.5 | -1.6 | 20.8 | -8.8 | -18.2
CCOc1ccccc1NC(=O)c1c(NC(=O)c2cccc(C)c2)sc2c1CCCC2 | nt | -0.4 | nt | nt | -4.9
COc1ccc(-c2nn(-c3ccccc3C)cc2CNCc2cccnc2)cc1F | -8.1 | -1.9 | 39.4* | -2.1 | -25.0

Source: PubChem BioAssay
